Source: publication PMC4336329 (PLoS ONE, 2015)
Screen size: about 310,000 compounds; about 14,000 (4.5%) showed an effect of 50% or more. The effect is printed as a negative number. The full list was thinned out, with strong results kept by preference.

Molecular target: human ether-à-go-go-related gene (hERG) potassium channel (human, UniProt Q12809)
Test: primary screen, population patch clamp on CHO cells stably expressing hERG; higher = less effect of the substance
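Note: peak tail current of the secondary pulse compared with the same well before compound.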

human ether-à-go-go-related gene (hERG) potassium channel, sequence (Q12809 whole entry, looked up): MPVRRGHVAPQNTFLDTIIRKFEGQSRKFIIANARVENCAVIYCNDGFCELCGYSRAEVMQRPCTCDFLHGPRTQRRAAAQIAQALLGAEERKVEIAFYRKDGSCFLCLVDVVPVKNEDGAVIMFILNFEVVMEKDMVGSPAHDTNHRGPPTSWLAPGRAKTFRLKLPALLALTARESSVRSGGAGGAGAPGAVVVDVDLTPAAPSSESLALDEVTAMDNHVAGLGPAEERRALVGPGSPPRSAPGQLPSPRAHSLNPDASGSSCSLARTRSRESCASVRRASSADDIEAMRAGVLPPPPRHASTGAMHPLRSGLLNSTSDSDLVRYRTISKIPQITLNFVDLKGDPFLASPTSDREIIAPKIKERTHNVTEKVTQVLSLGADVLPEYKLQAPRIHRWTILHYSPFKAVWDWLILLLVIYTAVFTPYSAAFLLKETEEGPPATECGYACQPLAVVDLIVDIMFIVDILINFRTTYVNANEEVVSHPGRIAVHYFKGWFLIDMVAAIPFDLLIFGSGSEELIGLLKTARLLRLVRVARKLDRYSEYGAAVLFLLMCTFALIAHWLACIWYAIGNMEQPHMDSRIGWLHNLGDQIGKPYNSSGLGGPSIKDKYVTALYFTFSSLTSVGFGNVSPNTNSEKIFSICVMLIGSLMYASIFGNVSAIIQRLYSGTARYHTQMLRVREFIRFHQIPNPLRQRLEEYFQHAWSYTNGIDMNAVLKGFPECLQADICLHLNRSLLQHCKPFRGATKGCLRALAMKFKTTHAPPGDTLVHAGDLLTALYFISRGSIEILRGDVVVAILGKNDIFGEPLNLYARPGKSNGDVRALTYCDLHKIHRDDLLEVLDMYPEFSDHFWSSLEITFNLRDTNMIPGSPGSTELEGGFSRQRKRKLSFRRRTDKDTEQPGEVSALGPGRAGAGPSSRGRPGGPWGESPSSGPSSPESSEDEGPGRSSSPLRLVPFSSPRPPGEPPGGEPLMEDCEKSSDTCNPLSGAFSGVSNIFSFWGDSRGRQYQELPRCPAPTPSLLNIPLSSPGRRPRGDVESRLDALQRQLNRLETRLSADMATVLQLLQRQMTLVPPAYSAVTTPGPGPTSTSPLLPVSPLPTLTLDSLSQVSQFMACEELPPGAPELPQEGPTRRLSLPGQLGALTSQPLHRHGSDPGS

Row | SMILES | hERG current change (%, negative = inhibition) at 10uM [%]
1 | COc1ccc(C(=O)CCC(=O)Nc2ccc(Cl)cc2)cc1 | 11.2
2 | COc1cc(OC)c2c(-c3ccccc3)cc(=O)oc2c1C(CCN1CCCC(C)C1)c1ccc2c(c1)OCO2 (centres unmarked) | -48.8
3 | O=C(CCn1c(=S)oc2ccccc21)N1CCN(c2ccc(F)cc2)CC1 | -25.3
4 | CCOC(=O)C1CCN(C(=O)CSc2cc(=O)n(CC)c3ccccc23)CC1 | -29.4
5 | COc1ccc(S(=O)(=O)N2CC(C)OC(C)C2)cc1C(=O)N1CCCCC1 (centres unmarked) | 6.93
6 | CCN1/C(=C2\C(=O)N(c3ccccc3)N=C2C)C=Cc2cc(C)ccc21 | -40
7 | COc1ccccc1CNCCc1ccc(F)cc1.O=C(O)C(=O)O | -33.8
8 | O=c1c(Cl)c(NCC2CCCO2)cnn1C12CC3CC(CC(C3)C1)C2 (centres unmarked) | -29.3
9 | CC1=NN(Cc2cc(C(C)(C)C)c(O)c(C(C)(C)C)c2)C(=O)C1 | 17.2
10 | CCOc1ccc(S(=O)(=O)N2CCCCC2)cc1NC(=O)CN1C(=O)NC(CC)(c2ccccc2)C1=O (centres unmarked) | -15
11 | CCc1ccc2oc(=O)cc(CN3CCN(Cc4ccccc4)CC3)c2c1 | -46.3
12 | O=C(C[n+]1cccc2ccccc21)c1ccc([N+](=O)[O-])cc1.[Br-] | -72.4
13 | CCOc1cc(Br)c(C=O)cc1OCC | 22.1
14 | CCN(CC)S(=O)(=O)c1ccc2c(c1)N(CC(=O)NCCc1ccc(S(N)(=O)=O)cc1)C(=O)CO2 | -1.7
15 | COc1ccc(CNCCC(c2ccc(OC(C)C)cc2)c2ccccc2OC)cc1 (centres unmarked) | -66.1
16 | Cn1nc(-c2ccccc2F)c2cc(C(=O)Nc3ccc4c(c3)OCCO4)sc21 | 14.8
17 | O=S(=O)(Nc1ccc(Cl)cc1)c1cccc2cccnc12 | 12.8
18 | COc1cccc(N2CCN(C(=O)c3cc(C)oc3C)CC2)c1 | 6.8
19 | Cc1cc(OCC(=O)NC(C)(C)C)ccc1Cl | 7.04
20 | CO/N=C/c1ccc(N2CCN(C(=O)c3ccc(C)cc3)CC2)c([N+](=O)[O-])c1 | -74.9
21 | O=C(NCCc1nc2ccccc2[nH]1)c1ccc(Cl)c([N+](=O)[O-])c1 | -56.2
22 | COc1ccccc1NC(=O)NCC(=O)Nc1c(C)cccc1C | 30.5
23 | COc1ccc(-n2c(=O)[nH]cc(C(=O)Nc3ccc4c(c3)OCCO4)c2=O)cc1OC | 6.18
24 | COC(OC)c1ccc(C#N)c(SCc2ccccc2)n1 | 4.03
25 | O=C(NCc1ccccc1Cl)c1cccc(NC(=O)c2ccccc2)c1 | -8.78

Row | SMILES | hERG current change (%, negative = inhibition) at 10uM [%]
26 | O=C1NC(=O)C(=Cc2ccc(N3CCN(C(=O)c4ccccc4)CC3)c([N+](=O)[O-])c2)C(=O)N1 | -67.1
27 | C=C(C)C1Cc2nc(N)nc(C)c2C1 (centres unmarked) | 10.8
28 | CCc1cc(=O)oc2c(C)c(OCC(=O)NCCN3CCOCC3)ccc12 | -0.348
29 | CC(C)C(NC(=O)c1ccccc1)C(=O)N1CCN(C/C=C/c2ccccc2)CC1 (centres unmarked) | -41.2
30 | CC(C)C[C@@H](COc1ccccc1)N1CCN(Cc2ccccc2)CCC1=O | -35.4
31 | O=C(Nc1cccc(-c2csc(Nc3cccc(C(F)(F)F)c3)n2)c1)c1cc([N+](=O)[O-])cc(C(F)(F)F)c1 | 5.05
32 | Cc1cc(C)c(NC(=O)CS)c(Cl)c1 | 6.4
33 | O=C(NCc1ccc(F)cc1)c1ccncc1 | 13.7
34 | CN(C)CCCOc1ccc(C(C)(C)c2ccccc2)cc1.O=C(O)C(=O)O | -16.5
35 | COc1ccc(CN2CCCC(C(=O)N3CCCC3)C2)c(OC)c1.O=C(O)C(=O)O (centres unmarked) | -9.41
36 | COc1ccc(NC(=O)CCCn2c(=O)c3sccc3n(Cc3ccccc3)c2=O)cc1 | -20.8
37 | Cc1cccc(Nc2nnc(SCC(=O)Nc3cccc(S(=O)(=O)N4CCCCC4)c3)s2)c1 | 3.37
38 | COCCn1nnnc1C(c1ccccc1)N1CCN(C(=O)c2ccco2)CC1.Cl (centres unmarked) | 16.7
39 | COC(=O)c1sccc1NC(=O)CC1NCCNC1=O (centres unmarked) | 0.0435
40 | CCN1CCN(CCC(=O)Nc2ccc(Br)c(C)c2)CC1.Cl | -30.8
41 | C=C(C)c1cccc(C(C)(C)NC(=O)Nc2ccc(OC)cc2)c1 | 8.48
42 | CCn1cc(C(=O)NCCC(C)C)c(=O)c2cc(F)c(N3CCN(C(=O)c4ccco4)CC3)cc21 | -11.3
43 | O=C(NCCc1cccc(C(F)(F)F)c1)C1CCC(=O)N(Cc2ccc(Cl)cc2)C1 (centres unmarked) | -59
44 | COC(=O)c1ccc(Cn2nc(-c3ccc(C)cc3)ccc2=O)cc1 | 23.5
45 | CN1CCCN(C(=O)COc2ccc(Br)cc2)CC1 | -17.3
46 | CCCCCCc1cc2cc(C(=O)NC)c(=N)oc2cc1O | -7.38
47 | CCCCCCC(=O)Nc1c2c(nc3ccccc13)N(C)CC2 | -68
48 | COc1ccc(C)cc1Nc1n[n+](-c2ccccc2)c(-c2ccc(OC)c(OC)c2OC)s1.[Cl-] | -71.8
49 | [Cl-].[NH3+]CCCn1c(C(=O)c2ccc(Cl)cc2)c2ccc([N+](=O)[O-])cc2[n+]1[O-] | -63.8
50 | Cn1nc(C(=O)NNC(=O)CCc2ccccc2Cl)c2ccccc2c1=O | -53.9
